# In PubChem BioAssay:
# The source made the active and inactive calls. Unless noted, no rule for the calls is given here.
# Legend:
# [1] = resazurin metabolic signal in HepG2 cells – cell-based, resazurin fluorescence, 24 h, PK04 Diversity Set, profiling panel (AID 1172); conditions: HepG2 viability, higher = more signal; also: test concentration not given here
# [2] = budding yeast growth changes without added modifier – OD600, strain BY4716, 24 h, basal condition, primary screen (AID 1173); conditions: S. cerevisiae BY4716 growth, OD600, 24 h; higher = more signal, called active from +8 up or from −8 down
# [3] = viability profiling in MM1S myeloma cells – cell-based, resazurin fluorescence, basal, 24 h, PK04 Diversity Set, profiling panel (AID 1174); conditions: higher = more signal, called active from +8 up or from −8 down;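 also: MM1S multiple myeloma cell line; test concentration not given here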
# [4] = molecular target: Dihydroorotate dehydrogenase (quinone), mitochondrial (Plasmodium falciparum (isolate 3D7)) (UniProt Q08210); assay: inhibition of P. falciparum DHODH – biochemical, C-terminal His tag, absorbance 600 nm, primary screen (AID 1175); conditions: PfDHODH enzyme, DCIP absorbance 600 nm; higher = more signal, called active from +8 up or from −8 down;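 also: recombinant parasite enzyme with a five histidine tag at its C terminus; test concentration not given here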
# Sequence of Dihydroorotate dehydrogenase (quinone), mitochondrial (Plasmodium falciparum (isolate 3D7)) (Q08210 whole entry, looked up): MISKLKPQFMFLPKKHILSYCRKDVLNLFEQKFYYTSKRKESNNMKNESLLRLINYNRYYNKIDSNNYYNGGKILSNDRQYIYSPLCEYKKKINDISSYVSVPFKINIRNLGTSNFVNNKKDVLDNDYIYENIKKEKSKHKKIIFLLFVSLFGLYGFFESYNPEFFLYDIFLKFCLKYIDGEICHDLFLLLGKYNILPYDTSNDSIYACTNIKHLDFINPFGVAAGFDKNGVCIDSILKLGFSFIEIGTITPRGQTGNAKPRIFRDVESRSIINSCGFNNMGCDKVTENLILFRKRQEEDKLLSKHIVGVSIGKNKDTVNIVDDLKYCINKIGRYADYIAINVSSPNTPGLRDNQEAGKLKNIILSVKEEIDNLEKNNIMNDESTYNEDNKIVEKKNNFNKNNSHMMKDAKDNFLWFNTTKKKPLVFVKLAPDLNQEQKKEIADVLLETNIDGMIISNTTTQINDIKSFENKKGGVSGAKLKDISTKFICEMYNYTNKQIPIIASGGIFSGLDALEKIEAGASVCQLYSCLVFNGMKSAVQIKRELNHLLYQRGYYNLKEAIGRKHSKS
# [5] = inhibition of PAO1 biofilm formation – strain PAO1, LB-PBS medium, absorbance 600 nm, primary screen (AID 1176); also: test concentration not given here; conditions: P. aeruginosa PAO1 growth/biofilm, A600, 12 h; higher = more signal
# [6] = growth modulation of vineyard yeast isolate – strain RM11-1a, OD600, basal, 24 h, primary screen (AID 1177);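 also: cultures grown under basal conditions with no added stressor; test concentration not given here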; conditions: S. cerevisiae RM11-1a growth, OD600, 24 h; higher = more signal, called active from +8 up or from −8 down
# [7] = growth of efflux-deficient E. coli DRC39 – strain DRC39, OD650, 24 h, E. coli filamentation inducers, primary screen (AID 1178);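 also: growth measured as culture turbidity by optical density at 650 nm; test concentration not given here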; conditions: E. coli DRC39 acrAB, higher = more signal, called active from +8 up or from −8 down
# [8] = growth of efflux-deficient E. coli DRC39 – strain DRC39, OD650, 48 h, E. coli filamentation inducers, primary screen (AID 1179);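 also: screen aims at cell division blockers that make cells filament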; conditions: E. coli DRC39 delta-acrAB growth, higher = more signal, called active from +8 up or from −8 down
# [9] = viability profiling in RPMI8226 myeloma cells – cell-based, resazurin fluorescence, basal, 24 h, PK04 Diversity Set, profiling panel (AID 1180); conditions: higher = more signal;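 also: RPMI8826 multiple myeloma cell line at 5000 cells per well; test concentration not given here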
# [10] = molecular target: E3 ubiquitin-protein ligase XIAP (Homo sapiens) (UniProt P98170); assay: small molecules binding XIAP protein – biophysical, small-molecule microarray, fluorescence 635 nm, primary screen (AID 1181); conditions: higher = more signal;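 also: score merges 667 nm emission and signal to noise over triplicate slides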
# Sequence of E3 ubiquitin-protein ligase XIAP (Homo sapiens) (P98170 whole entry, looked up): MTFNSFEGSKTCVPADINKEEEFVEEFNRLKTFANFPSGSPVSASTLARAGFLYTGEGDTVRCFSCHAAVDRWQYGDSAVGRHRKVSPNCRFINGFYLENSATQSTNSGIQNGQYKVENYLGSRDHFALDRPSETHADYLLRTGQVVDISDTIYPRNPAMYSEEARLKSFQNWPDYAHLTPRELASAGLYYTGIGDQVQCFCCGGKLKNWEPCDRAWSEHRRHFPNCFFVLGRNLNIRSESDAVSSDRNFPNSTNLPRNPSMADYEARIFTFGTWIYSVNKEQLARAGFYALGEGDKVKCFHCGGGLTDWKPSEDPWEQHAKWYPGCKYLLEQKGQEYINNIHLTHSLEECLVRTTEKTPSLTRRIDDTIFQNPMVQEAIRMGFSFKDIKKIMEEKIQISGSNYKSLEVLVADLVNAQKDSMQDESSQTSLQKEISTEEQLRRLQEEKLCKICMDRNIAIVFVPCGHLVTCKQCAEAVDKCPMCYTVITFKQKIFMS
Compound,z-score [1],z-score [2],z-score [3],composite z-score [4],z-score [5],z-score [6],z-score [7],z-score [8],z-score [9],composite z-score [10]
CCCC[C@@H]1C[C@H]1[C@@H](NC(=O)c1cccnc1)c1ccc(Cl)cc1,0.562,-6.77 (inactive),-0.731 (inactive),0.303 (inactive),-0.0019 (inactive),-2.78 (inactive),0.014 (inactive),-0.0491 (inactive),-0.663,-0.0948
CN(C)CCCCCCNC(=O)[C@@H]1C[C@@H]2C(=O)N3CCC[C@H]3C(=O)N2[C@@H]1c1ccc(O)cc1,-0.627,-0.732 (inactive),-0.235 (inactive),-1.7 (inactive),1.82 (inactive),-2.55 (inactive),0.966 (inactive),1.64 (inactive),-0.198,0.117
COCCOC(=O)N1C(=O)[C@@]2(c3ccccc31)[C@H](C(N)=O)[C@H]1C(=O)O[C@H](c3ccccc3)[C@H](c3ccccc3)N1[C@@H]2c1ccc(O)cc1,-0.755,-0.494 (inactive),-0.593 (inactive),-0.294 (inactive),0.806 (inactive),0.275 (inactive),0.396 (inactive),0.787 (inactive),-1.01,0.175
O=C1OCCC/C=C\[C@H]2OC34C=CCN(c5ccc6ccccc6c5)C(=O)[C@H]3N(CCCCCO)C(=O)[C@@H]4C12 (stereo not given in full),0.0877,-0.801 (inactive),-0.377 (inactive),-0.338 (inactive),-0.649 (inactive),-0.878 (inactive),0.352 (inactive),-0.005 (inactive),0.408,-0.0541
COc1ccc(C(O)C2C=CC3C(=O)N(C)C(=O)C3N2NC(=O)OC(C)(C)C)c2ccccc12 (stereo not given),-1.78,-1.15 (inactive),-0.0317 (inactive),0.799 (inactive),0.503 (inactive),1.06 (inactive),-0.45 (inactive),-0.765 (inactive),-0.993,-0.193
CCCCCCc1nc(-c2ccc(-c3ccc(Cl)c(Cl)c3)o2)cc2c1[Si](C(C)C)(C(C)C)O[C@H]2c1ccccc1,1.32,-0.911 (inactive),0.551 (inactive),-0.206 (inactive),-0.771 (inactive),-0.361 (inactive),0.708 (inactive),0.447 (inactive),0.0719,-0.0641
COCCOC(=O)N1C(=O)[C@@]2(c3cc(C#CC4(O)CCCCCC4)ccc31)[C@H](C(=O)Nc1nc3ccccc3s1)[C@H]1C(=O)O[C@H](c3ccccc3)[C@H](c3ccccc3)N1[C@@H]2c1ccccc1OCCO,0.709,0.504 (inactive),-1.15 (inactive),-0.747 (inactive),0.249 (inactive),1.78 (inactive),-0.632 (inactive),0.635 (inactive),-0.435,-0.0118
CC(C)OC(=O)C=C1C[C@@H](c2cccc(Cl)c2)O[C@@H](c2cccc(Cl)c2)O1,-0.307,-2.84 (inactive),0.147 (inactive),-0.516 (inactive),0.959 (inactive),-0.587 (inactive),-0.581 (inactive),0.323 (inactive),-1.03,0.0307
Cc1ccc(S[C@]2(C(=O)O)CC(=O)N(C(C)C)[C@@H]2c2ccc(CO)cc2)cc1,0.0469,-1.45 (inactive),0.359 (inactive),-0.896 (inactive),1.02 (inactive),-1.33 (inactive),1.44 (inactive),1.93 (inactive),0.376,-0.0962
Cc1ccc(S(=O)(=O)N2C[C@@H](C(=O)O)[C@H](Sc3ccccc3)C[C@H]2c2ccccc2)cc1,-0.199,-0.638 (inactive),-0.26 (inactive),-1.43 (inactive),0.409 (inactive),-0.339 (inactive),-0.529 (inactive),-1.55 (inactive),-0.911,-0.303
C#CCNCc1ccccc1,-0.0158,-1.11 (inactive),0.642 (inactive),-0.631 (inactive),-0.677 (inactive),-0.389 (inactive),-0.758 (inactive),-0.624 (inactive),0.353,-0.0848
CCOC(=O)C[C@H]1[C@H](OC(=O)c2ccc(-c3ccccc3)cc2)[C@@H](NC(=O)c2ccccc2)c2cc(OCCCO)ccc2N1C(=O)Cc1ccc(OC)cc1,-0.161,0.742 (inactive),0.393 (inactive),0.593 (inactive),0.845 (inactive),1.47 (inactive),0.835 (inactive),0.451 (inactive),-0.041,-0.0936
C=C(/C(=C/C[C@H](OC(=O)c1ccncc1)c1ccc(OCCO)cc1)c1cc(C(=O)OC)ccc1OC)C(C)C,0.438,-1.44 (inactive),-0.0968 (inactive),-1.88 (inactive),-0.681 (inactive),-0.517 (inactive),-0.427 (inactive),-0.579 (inactive),-0.0979,-0.0095
COC(=O)C(CC#Cc1ccc2c(c1)[C@]1(C(=O)N2)[C@H](c2ccccc2OCCO)N2[C@H](c3ccccc3)[C@H](c3ccccc3)OC(=O)[C@H]2[C@@H]1C(=O)O)C(=O)OC,0.622,-0.502 (inactive),1.39 (inactive),-5.13 (inactive),1.96 (inactive),2.98 (inactive),0.84 (inactive),0.905 (inactive),-0.259,0.0533
COCCOC(=O)N1C(=O)[C@@]2(c3cc(C#CC4(O)CCCCCC4)ccc31)[C@H](C(=O)Nc1nc3ccccc3s1)[C@H]1C(=O)O[C@H](c3ccccc3)[C@H](c3ccccc3)N1[C@@H]2c1ccc(OCCO)cc1,-0.0451,1.16 (inactive),-0.584 (inactive),0.901 (inactive),2.69 (inactive),3 (inactive),-0.451 (inactive),-0.976 (inactive),-0.523,0.0073
NC(=O)[C@@]1(Cc2ccccc2)N=C(c2ccc(OCCCO)cc2)O[C@H]1c1ccccc1,-0.815,-1.05 (inactive),0.597 (inactive),0.842 (inactive),0.466 (inactive),-0.541 (inactive),1.54 (inactive),0.915 (inactive),-0.0693,0.225
CC(C)NC(=O)[C@@H]1c2ccccc2C(=O)N(C(C)C)[C@H]1c1ccc(CO)cc1,1.02,-0.37 (inactive),0.537 (inactive),0.654 (inactive),-0.397 (inactive),0.0971 (inactive),0.494 (inactive),0.671 (inactive),0.135,-0.398
CC(c1ccccc1)C(O)C1C=CC2C(=O)N(C)C(=O)C2N1NC(=O)OC(C)(C)C (stereo not given),-0.67,-0.424 (inactive),-0.267 (inactive),-0.14 (inactive),0.903 (inactive),0.732 (inactive),-0.182 (inactive),-0.339 (inactive),0.15,0.184
CCOc1cc(C(O)C2C=CC3C(=O)N(c4ccccc4)C(=O)C3N2Nc2ccc(C(C)C)cc2)ccc1O (stereo not given),-1.14,-1.16 (inactive),-0.988 (inactive),1.15 (inactive),0.779 (inactive),1.68 (inactive),-0.361 (inactive),-1.34 (inactive),-1.3,0.0891
C=CCN1C(=O)[C@]2(Cc3ccccc3)N=C(c3ccc(OCCCO)cc3)O[C@@H]2c2ccccc21,-0.983,-1.34 (inactive),-4.58 (inactive),-0.963 (inactive),0.824 (inactive),1.68 (inactive),0.0733 (inactive),0.884 (inactive),-5.39,0.33
CCOC(=O)C[C@H]1[C@H](OC(=O)c2ccc(C(=O)c3ccccc3)cc2)[C@@H](NC(=O)Cc2ccc(OC)cc2)c2cc(OCCCO)ccc2N1C(=O)c1ccc2ccccc2n1,-0.0666,-0.337 (inactive),-0.0911 (inactive),0.764 (inactive),0.207 (inactive),0.11 (inactive),-0.572 (inactive),-0.335 (inactive),0.273,0.0801
CC(CO)N1C(=O)[C@@H]2C3C(=O)OCCC/C=C\[C@H]3OC23C=CCN(CCN2CCOCC2)C(=O)[C@@H]13 (stereo not given in full),-0.167,-0.193 (inactive),-0.72 (inactive),-0.387 (inactive),0.053 (inactive),-0.137 (inactive),0.218 (inactive),0.685 (inactive),-0.784,1.01
[N-]=[N+]=Nc1ccccc1C[C@]1(C(=O)N2CCCCC2)COC(c2ccc(OCCCO)cc2)=N1,0.508,-1.44 (inactive),-0.823 (inactive),1.78 (inactive),-0.248 (inactive),0.266 (inactive),1.18 (inactive),0.344 (inactive),0.552,0.054
COC(=O)[C@@]1(Cc2ccccc2)[C@H]2c3cc(C(=O)N4CCCC4)n(Cc4c(CO)[nH]cc(C)c4=O)c3C[C@H]2CN1C(=O)c1ccccc1,-0.789,1.01 (inactive),-0.74 (inactive),0.255 (inactive),0.287 (inactive),0.624 (inactive),-0.384 (inactive),0.156 (inactive),-0.467,0.406
CCCCCCc1nc(-c2ccc(-c3ccc(Cl)c(Cl)c3)o2)c(C)c2c1[Si](C(C)C)(C(C)C)OC2,-0.865,-4.18 (inactive),-2.84 (inactive),-2.2 (inactive),0.668 (inactive),-0.721 (inactive),-0.0618 (inactive),-0.616 (inactive),-1.42,-0.113
